Measurements as given in the supplement of paper PMC10338343.
± gives the standard deviation.

What follows are sequences tested on EfPiwi piRISC loaded with piRNA #1 (26 nt) (assay: pre-steady-state target cleavage rate (min^-1); auxiliary factor: 500 nM Ephydatia muelleri Gtsf1; guide: piRNA #1 5'p-UGAGGUAGUAGGUUGUAUAGUAUCCA; MIWI and MILI are mouse PIWI proteins and EfPiwi is from a freshwater sponge; tags in brackets are library labels; higher = faster piRNA-guided slicing of the target).
How it was run: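 In HEPES–potassium acetate buffer at 33 °C, […] transcribed, DNA-blocked target RNA library was mixed with 1 nM active affinity-purified piRISC carrying one synthetic guide, with or without 500 nM GTSF1 partner protein, for 0–8 or 0–960 min. Uncleaved targets were sequenced and normalised to depth and to weakly complementary targets; three trials were pooled and k3 was capped at 0.0001 min^-1. The pre-steady-state cleavage rate followed from a burst-and-steady-state fit.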

Row | Sequence | pre-steady-state target cleavage rate
1 | GGAGUGGAUACUAUACAACCUACUAGGACA | 0.00314 ± 0.0029
2 | GGAGUGGAUACUAUACAACCUACUCACCUCA | 0.00247 ± 0.0014
3 | GGAGAGGAUACUAUACAACCUUCUAGCUCA | 0.00404 ± 0.0021
4 | GGAGAGGAUACUAUACAACCAAGUACCUCA | 0.00282 ± 0.002
5 | GGAGACCAUACUAUACUAACCUACUACCUCA | 0.0042 ± 0.0031
6 | GGAGUGGAUACUAUACAAACCUACUACCUCA | 0.0643 ± 0.023
7 | GGAGAGGAUACUAUACUAACCUACUACCUCA | 0.0128 ± 0.007
8 | GGAGUGGAUACUAUACAACCUACUUCCUGA | 0.00267 ± 0.0023
9 | GGAGAGGAUACUAUACAACCAACUUCCUCA | 0.00313 ± 0.0024
10 | GGAGACCUUACUAUACAACCUACUACCUUA | 0.0898 ± 0.034
11 | GGAGAGGAAACUAUACAACCUACUUCCUCA | 0.00302 ± 0.0017
12 | GGAGACCUUACUAUACAAGCCUACUACCUCA | 0.00541 ± 0.0031
13 | GGAGAGGAUACUAUACAACCUUCUACGUCA | 0.00356 ± 0.0021
14 | GGAGUGGAUACUCUACAACCUACUACCUCA | 0.00588 ± 0.0041
15 | GGAGACGAUACUAUACAACCUACUUGGAGA [g7:g24:cont:t1A] | 0.00429 ± 0.0022
16 | GGAGUCGAUACAAUACAACCUACUACCUCA | 0.00908 ± 0.0047
17 | GGAGACCUAUGAAUAGAACCUUCUACCUCA | < 0.0001
18 | GGAGUGGAAACUAUACAACCAACUACCUCA | 0.0049 ± 0.0032
19 | GGAGUGGAUACUAUACAACCUCACUACCUCA | 0.00417 ± 0.0022
20 | GGAGUGGAUACUAUACAACCUACUUGCUCA | 0.0047 ± 0.0026

Row | Sequence | pre-steady-state target cleavage rate
21 | GGAGACGAUACUAUAGAACCUACUACCUGA | 0.00292 ± 0.0011
22 | GGAGACCUAACAAAACAACCUACUACCUCA | 0.00903 ± 0.0046
23 | GGAGAGGAUACUAUACAACCUAGUAGCUCA | 0.00479 ± 0.0019
24 | GGAGUGGAUACUAUACAAGCCUACUACCUCA | 0.0104 ± 0.0053
25 | GGAGACCAUUCUAUACAACCUACUACCUCA | 0.0597 ± 0.02
26 | GGAGACGAAACUAUACAACCUACUUCCUCA | 0.00318 ± 0.0023
27 | GGAGUGGAUACUAUACAACCUUCUACGUCA | 0.00426 ± 0.0016
28 | GGAGACGAUACAAUACAACCUACAACCUCA | 0.00274 ± 0.0027
29 | GGAGAGGAUACUAUACAACCUACUACGUGA | 0.00416 ± 0.0019
30 | GGAGUGGAUACUAUACAACCUACAACGUCA | 0.00302 ± 0.0017
31 | GGAGUGGAUACUAUACAACCUAGUUCCUCA | 0.00239 ± 0.0021
32 | GGAGUGGAUACUAUACAACCUACUCCUCA | 0.00475 ± 0.0027
33 | GGAGUGGAUACAAUACAACGUACUACCUCA | 0.00385 ± 0.0018
34 | GGAGACGAUACUAUACAACGUACUUCCUCA | 0.00359 ± 0.0013
35 | GGAGACCUAUCUACACAACCUACUACCUCA | 0.00358 ± 0.0034
36 | GGAGACGAUACUAUACAACCUUCUUCCUCA | 0.0037 ± 0.0019
37 | GGAGACGAUACUAUAUAACCUACUACCUCA | 0.0091 ± 0.0042
38 | GGAGACCUAACUAUACAACCAACUACCUCA | 0.00331 ± 0.0023
39 | GGAGUGGAUACUAUACAACCUACAACCUGA | 0.00253 ± 0.0013
40 | GGAGUGGAUACUAUACAGACCUACUACCUCA | 0.0116 ± 0.0053
